In PubChem BioAssay (EPA / NIEHS) one finds outcome and AC50 data, which are given here for 17 compounds.

The source holds several records for some structures; these can differ, active in one and inactive in another. Activity calls are given as the source filed them. The calls were made as follows: active = hit-call score of the fitted dose curve at least 0.9, where 1 is the maximum; inactive = score below 0.9.

Read-out in the first test: Thrombomodulin, THBD (gene 7056)
Description: BSK_LPS_Thrombomodulin: BioMAP Diversity Plus: LPS Assay for Thrombomodulin Biomarker Activity (AID 2284296). The note with it: primary human HUVEC with PBMC. The gist of the method:
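Thrombomodulin on the surface of LPS-activated endothelial/PBMC co-cultures was quantified by ELISA at 24 hours post-dosing, with DMSO as baseline. Parallel SRB total-protein staining flagged overt cytotoxicity.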
Take `O=C(O)C(F)(F)OC(F)(F)C(F)(F)OC(F)(F)C(F)(F)C(F)(F)C(F)(F)F`: the outcome was inactive.
Same read-out and setting: with `C=C(F)C(=O)OC(C(F)(F)F)C(F)(F)F` the entry was “inactive”; with `OCC(F)(OC(F)(F)C(F)(OC(F)(F)C(F)(F)C(F)(F)F)C(F)(F)F)C(F)(F)F` (stereo not drawn), “inactive”; with `CCn1cc(C(=O)O)c(=O)c2ccc(C)nc21`, “inactive”.
Same read-out and setting: the value for `CC(=O)c1ccc(C)cc1` was “inactive”; that for `CC(C)CCCC(C)(C)O` was “inactive”.
Turning to `C=C(C)C(=O)OCCC(F)(F)C(F)(F)C(F)(F)C(F)(F)C(F)(F)C(F)(F)C(F)(F)C(F)(F)F`, the outcome was inactive.
On the same count and under the same terms, with `CC(C)(CO)CO` the entry was “inactive”; with `O=C(O)C(F)(F)C(F)(F)C(F)(F)C(F)(F)C(F)(F)C(F)(F)C(F)(F)C(F)F`, “inactive”.
With `CCCO[Si](OCCC)(OCCC)OCCC`, the result was inactive.
By AC50 is commonly meant the midpoint of the concentration-response curve, whichever way the signal moves. Take `c1ccc(OCCOc2ccccc2)cc1`: the AC50 is 12.3 µM (active) and the result was inactive.
As to `CCCCN(CCO)CCO`, the result was inactive.
`O=S(=O)(O)C(F)(F)C(F)(F)OC(F)(F)C(F)(F)F`: the outcome was inactive.

System in another test: not listed separately
Description: IUF_NPC2c_oligodendrocyte_migration_120hr: Leibniz Research Institute for Environmental Medicine (IUF) 120-hour Neural Progenitor Cell Migration Assay for Oligodendrocyte Migration (NPC2c) (AID 2284297).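 Also: O4-positive oligodendrocyte migration distance divided by radial glia migration distance.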
Settings: not given
An outline of the steps: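 Exposure runs 5 days from differentiation onset at 37C, seven concentrations plus solvent control, DMSO at most 0.1%, applied to primary hNPC spheres on laminin. After fixation, O4 immunostaining gives oligodendrocyte distance from the sphere core, relative to radial glia migration.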
Turning to `CCCCC(CC)COC(=O)COc1ccc(Cl)cc1C` (stereo not drawn), the call was inactive.
Same read-out and setting: with `N[C@@H](CCC(=O)O)C(=O)O` the entry was “inactive”.
As to `CC(C)Cc1ccc(C(C)C(=O)O)cc1` (stereo not drawn), the compound was called inactive.
The same measure, in the same setting: with `c1ccc2scnc2c1` the entry was “inactive”.

System in the next test: not listed separately
Description: IUF_NPC2a_radial_glia_migration_120hr: Leibniz Research Institute for Environmental Medicine (IUF) 120-hour Neural Progenitor Cell Migration Assay for Radial Glia Migration (NPC2a) (AID 2284298).
Settings: not given
How it is done:
IUF_NPC2-5 is a cell-based, multiplexed assay that uses hNPC, a human primary neural progenitor cells, with measurements taken at 72 or 120 hours after chemical dosing in a 96-well plate. Human neural progenitor cells (hNPC) are generated from human fetal brain cortex at gestational week (GW) 16-19. In the neural progenitor cell migration and differentiation assay (NPC2-5), hNPCs grown as spheres are plated on an extracellular matrix and migrate and differentiate out of the sphere core. The processes radial glia migration, neuronal and oligodendrocyte migration as well as neuronal differentiation, neuronal morphology and oligodendrocyte differentiation are studied using automated phase contrast imaging and automated fluorescence imaging in combination with high content image analysis. In parallel, the cell viability is assessed using an alamar blue viability assay and the cytotoxicity using a lactate dehydrogenase dependent membrane integrity assay.IUF_NPC2a_radial_glia_migration_120hr is one of 12 assay components measured from the IUF_NPC2-5 assay. The migration distance of radial glia at 120 hr is assessed in um from the edge of the sphere core to the edge of the migration area based on fluorescent images of Hoechst-positive nuclei. With the identification of each nucleus position around the sphere core, migration-related parameters can be calculated. First, a nuclei density distribution is calculated for which an algorithm determines relatively more and less dense nuclei areas. This calculation identifies the sphere core by the densest nuclei area in the image. The algorithm further assumes that nuclei density decreases from the sphere core to the periphery. When the nuclei density hits a pre-defined threshold, the outer boundaries of the migration area are determined and the sphere itself is mapped out in a polynomial bounding box. Derived from this box, the size of the migration area and the migration distance are calculated for each well.Data from the IUF_NPC2a_radial_glia_migration_120hr component was analyzed at the endpoint IUF_NPC2a_ radial_glia_migration_120hr in the positive analysis fitting direction relative to DMSO as the negative control and baseline of activity. Using a type of migration reporter, gain or loss-of-signal activity can be used to understand developmental effects.
Culture protocol: After the cell expansion period the cells are cultured for up to four weeks in which they are passaged every week as described in 3.6. […] Therefore, half of the test condition solution (e.g. solvent control or compound dilution) is replaced by freshly prepared test condition solution.Test Method: Migration distance and cytotoxicity is determined after 72 hours based on brightfield images of each well. […]
`CCCCC(CC)COC(=O)COc1ccc(Cl)cc1C` (stereo not drawn): the result was inactive.
On the same count and under the same terms, the value for `N[C@@H](CCC(=O)O)C(=O)O` was “inactive”; that for `CC(C)Cc1ccc(C(C)C(=O)O)cc1` (stereo not drawn) was “inactive”.
With `c1ccc2scnc2c1`, the compound was called inactive.

System in the next test: not listed separately
Description: IUF_NPC2a_radial_glia_migration_72hr: Leibniz Research Institute for Environmental Medicine (IUF) 72-hour Neural Progenitor Cell Migration Assay for Radial Glia Migration (NPC2a) (AID 2284299).
Settings: not given
How it is done:
IUF_NPC2-5 is a cell-based, multiplexed assay that uses hNPC, a human primary neural progenitor cells, with measurements taken at 72 or 120 hours after chemical dosing in a 96-well plate. Human neural progenitor cells (hNPC) are generated from human fetal brain cortex at gestational week (GW) 16-19. In the neural progenitor cell migration and differentiation assay (NPC2-5), hNPCs grown as spheres are plated on an extracellular matrix and migrate and differentiate out of the sphere core. The processes radial glia migration, neuronal and oligodendrocyte migration as well as neuronal differentiation, neuronal morphology and oligodendrocyte differentiation are studied using automated phase contrast imaging and automated fluorescence imaging in combination with high content image analysis. In parallel, the cell viability is assessed using an alamar blue viability assay and the cytotoxicity using a lactate dehydrogenase dependent membrane integrity assay.IUF_NPC2a_radial glia_migration_72hr is one of 12 assay components measured from the IUF_NPC2-5 assay. The migration distance of radial glia at 72 hr is assessed in um from the edge of the sphere core to the edge of the migration area based on brightfield images of each well. Therefore, each plate is scanned using a high content imaging device. Images are exported and the migration distance is measured manually in four directions using ImageJ. The mean of four measures per well is used as raw data input.Data from the IUF_NPC2a_radial_glia_migration_72hr component was analyzed at the endpoint IUF_NPC2a_radial_glia_migration_72hr in the positive analysis fitting direction relative to DMSO as the negative control and baseline of activity. Using a type of migration reporter, gain or loss-of-signal activity can be used to understand developmental effects.
Culture protocol: After the cell expansion period the cells are cultured for up to four weeks in which they are passaged every week as described in 3.6. Between one to three days after passaging spheres at a size of 0.3 mm are picked for the test method. […] Therefore, half of the test condition solution (e.g. solvent control or compound dilution) is replaced by freshly prepared test condition solution.Test Method: Migration distance and cytotoxicity is determined after 72 hours based on brightfield images of each well. […] On the ICC images, migration after 120 hours, neuronal and oligodendrocyte number, neuronal morphology and neuron/oligodendrocyte specific migration is assessed. immunocytochemical staining (ICC) generates an image for each sphere. The plates are scanned using an automated high content imaging device and all nuclei and their positions are determined automatically based on their intensity and size. […]
As for `CCCCC(CC)COC(=O)COc1ccc(Cl)cc1C` (stereo not drawn), the result was inactive.
The same measure, in the same setting: the value for `N[C@@H](CCC(=O)O)C(=O)O` was “inactive”; that for `CC(C)Cc1ccc(C(C)C(=O)O)cc1` (stereo not drawn) was “inactive”; that for `c1ccc2scnc2c1` was “inactive”.

System in the next test: not listed separately
Description: IUF_NPC2b_neuronal_migration_120hr: Leibniz Research Institute for Environmental Medicine (IUF) 120-hour Neural Progenitor Cell Migration Assay for Neuron Migration (NPC2b) (AID 2284300).
Settings: not given
The gist of the method: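 TUBB3-positive neurons are imaged after 120 h of differentiation, and their mean distance from the sphere edge is normalised to radial glia migration. Single 0.3 mm fetal hNPC spheres on poly-D-lysine/laminin received 7 compound concentrations, ≤0.1% DMSO, refreshed at day 3.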
With `CCCCC(CC)COC(=O)COc1ccc(Cl)cc1C` (stereo not drawn), the call was inactive.
Take `N[C@@H](CCC(=O)O)C(=O)O`: the result was inactive.
Regarding `CC(C)Cc1ccc(C(C)C(=O)O)cc1` (stereo not drawn), the compound was called inactive.
With `c1ccc2scnc2c1`, the result was inactive.

System in another test: not listed separately
Description: IUF_NPC3_neuronal_differentiation_120hr: Leibniz Research Institute for Environmental Medicine (IUF) 120-hour Neuronal Differentiation Assay (NPC3) (AID 2284301).
Settings: not given
The gist of the method: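 Neuronal differentiation of primary human neural progenitors measured by high-content imaging: percent TUBB3+ of Hoechst+ nuclei within migrated area at 120 h, seven-point serial dilution plus solvent control, gain or loss relative to DMSO.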
Take `CCCCC(CC)COC(=O)COc1ccc(Cl)cc1C` (stereo not drawn): the result was inactive.
Still for that read-out and setting: with `N[C@@H](CCC(=O)O)C(=O)O` the entry was “inactive”.
On the same count and under the same terms, with `CC(C)Cc1ccc(C(C)C(=O)O)cc1` (stereo not drawn) the entry was “inactive”; with `c1ccc2scnc2c1`, “inactive”.

System in a further test: not listed separately
The test can be described thus: IUF_NPC4_neurite_length_120hr: Leibniz Research Institute for Environmental Medicine (IUF) 120-hour Neuronal Morphology Assay for Neurite Length (NPC4) (AID 2284302).
Settings: not given
The gist of the method:
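Neurons from differentiating human fetal neural progenitor spheres are scored for average neurite length after five days of compound exposure. Fitting uses DMSO as negative control.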
For the compound `CCCCC(CC)COC(=O)COc1ccc(Cl)cc1C` (stereo not drawn), the outcome was inactive.
Same read-out and setting: the value for `N[C@@H](CCC(=O)O)C(=O)O` was “inactive”; that for `CC(C)Cc1ccc(C(C)C(=O)O)cc1` (stereo not drawn) was “inactive”; that for `c1ccc2scnc2c1` was “inactive”.
